Source: publication PMC7862700, “An all-to-all approach to the identification of sequence-specific readers for epigenetic DNA modifications on cytosine”

How the values were obtained:
Test in all cases: DAPPL (digital affinity profiling via proximity ligation, sequencing); 10 mM Tris-HCl pH 7.5, 50 mM NaCl, 1 mM DTT, 4% glycerol, room temperature, 30 min; GST-TFs on glutathione beads, 16-mer random dsDNA library, 0.1% formaldehyde crosslink after washing; high values mean tight binding
Conditions in all cases: protein: recombinant; tags: N-terminal GST; dsDNA, one strand shown
ERF = molecular target: T1, ERF (Homo sapiens, UniProt P50548 1-548)
T1 sequence: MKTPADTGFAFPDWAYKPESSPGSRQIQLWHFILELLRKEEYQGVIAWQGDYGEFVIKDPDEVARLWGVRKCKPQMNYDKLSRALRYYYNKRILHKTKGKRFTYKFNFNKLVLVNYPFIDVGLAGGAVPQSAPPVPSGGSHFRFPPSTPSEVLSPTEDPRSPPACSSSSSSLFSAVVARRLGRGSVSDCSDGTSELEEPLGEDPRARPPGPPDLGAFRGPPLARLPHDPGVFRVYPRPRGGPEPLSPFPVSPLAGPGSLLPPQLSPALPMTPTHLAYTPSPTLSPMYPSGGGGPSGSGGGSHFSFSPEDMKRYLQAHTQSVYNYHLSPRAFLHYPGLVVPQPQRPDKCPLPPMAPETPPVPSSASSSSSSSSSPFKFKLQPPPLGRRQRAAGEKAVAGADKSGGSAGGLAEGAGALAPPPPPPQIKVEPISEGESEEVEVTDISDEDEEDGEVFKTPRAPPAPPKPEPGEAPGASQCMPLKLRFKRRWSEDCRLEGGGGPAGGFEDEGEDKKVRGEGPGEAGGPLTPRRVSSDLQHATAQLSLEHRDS
Summary of the method: (§1)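 GST fusions of human transcription factors were expressed in yeast and captured with glutathione beads. Once given DNA barcodes and pooled alongside a tag-only sample, they were incubated for 30 min at room temperature with 200 nmole of a random double-stranded 16-mer DNA library in Tris/NaCl/DTT/glycerol buffer, then washed, crosslinked (0.1% formaldehyde), proximity-ligated, PCR-amplified and sequenced on an Illumina NextSeq500. The binding signal of each hexamer is its read frequency for a factor divided by its frequency for the tag-only sample.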

ETV3L = molecular target: T2, ETV3L (Homo sapiens, UniProt Q6ZN32 1-361)
T2 sequence: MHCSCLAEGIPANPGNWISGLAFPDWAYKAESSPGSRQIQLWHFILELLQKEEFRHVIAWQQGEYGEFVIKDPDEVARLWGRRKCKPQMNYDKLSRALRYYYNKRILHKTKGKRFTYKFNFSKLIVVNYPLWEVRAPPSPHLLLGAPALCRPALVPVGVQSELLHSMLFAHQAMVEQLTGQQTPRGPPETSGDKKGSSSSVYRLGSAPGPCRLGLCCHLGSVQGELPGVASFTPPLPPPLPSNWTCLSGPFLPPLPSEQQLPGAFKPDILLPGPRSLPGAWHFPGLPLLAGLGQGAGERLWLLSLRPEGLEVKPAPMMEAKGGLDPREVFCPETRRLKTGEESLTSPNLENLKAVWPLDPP
Summary of the method: as §1

ETS2 = molecular target: T3, ETS2 (Homo sapiens, UniProt P15036 1-469)
T3 sequence: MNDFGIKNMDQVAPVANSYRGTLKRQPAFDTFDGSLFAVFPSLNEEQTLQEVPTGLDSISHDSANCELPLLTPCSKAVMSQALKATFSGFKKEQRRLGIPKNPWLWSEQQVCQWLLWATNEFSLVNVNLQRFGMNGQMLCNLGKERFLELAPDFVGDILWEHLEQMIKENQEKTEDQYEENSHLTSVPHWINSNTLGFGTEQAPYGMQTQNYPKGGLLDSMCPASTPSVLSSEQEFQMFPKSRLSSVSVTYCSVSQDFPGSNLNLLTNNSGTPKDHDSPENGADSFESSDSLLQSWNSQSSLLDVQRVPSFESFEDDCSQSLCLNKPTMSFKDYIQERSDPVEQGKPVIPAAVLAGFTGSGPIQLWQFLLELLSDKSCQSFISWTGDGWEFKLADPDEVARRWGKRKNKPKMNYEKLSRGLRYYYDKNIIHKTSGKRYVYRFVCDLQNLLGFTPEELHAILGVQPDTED
Summary of the method: as §1

SPDEF = molecular target: T4, SPDEF (Homo sapiens, UniProt O95238 1-335)
T4 sequence: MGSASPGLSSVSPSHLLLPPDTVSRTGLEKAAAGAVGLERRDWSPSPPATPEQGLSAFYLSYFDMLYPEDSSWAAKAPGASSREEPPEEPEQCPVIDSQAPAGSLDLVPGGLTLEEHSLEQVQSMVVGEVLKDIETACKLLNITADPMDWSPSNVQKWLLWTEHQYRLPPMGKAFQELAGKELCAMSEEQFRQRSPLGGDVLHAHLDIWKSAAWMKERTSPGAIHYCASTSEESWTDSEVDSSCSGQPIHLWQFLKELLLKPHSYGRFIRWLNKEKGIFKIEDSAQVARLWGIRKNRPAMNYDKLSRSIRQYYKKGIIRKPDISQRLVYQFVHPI
Summary of the method: as §1

ETV7 = molecular target: T5, ETV7 (Homo sapiens, UniProt Q9Y603 1-341)
T5 sequence: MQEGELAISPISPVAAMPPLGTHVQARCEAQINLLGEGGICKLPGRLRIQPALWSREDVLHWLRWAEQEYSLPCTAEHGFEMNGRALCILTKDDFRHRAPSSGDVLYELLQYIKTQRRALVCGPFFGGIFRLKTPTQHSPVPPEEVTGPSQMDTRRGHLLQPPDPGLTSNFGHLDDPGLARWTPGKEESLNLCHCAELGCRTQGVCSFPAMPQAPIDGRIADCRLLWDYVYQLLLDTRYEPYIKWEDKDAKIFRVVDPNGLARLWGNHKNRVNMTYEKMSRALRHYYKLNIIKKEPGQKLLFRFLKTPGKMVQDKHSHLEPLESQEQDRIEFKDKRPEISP
Summary of the method: as §1

ELF5 = molecular target: T6, ELF5 (Homo sapiens, UniProt Q9UKW6-2 1-255)
T6 sequence: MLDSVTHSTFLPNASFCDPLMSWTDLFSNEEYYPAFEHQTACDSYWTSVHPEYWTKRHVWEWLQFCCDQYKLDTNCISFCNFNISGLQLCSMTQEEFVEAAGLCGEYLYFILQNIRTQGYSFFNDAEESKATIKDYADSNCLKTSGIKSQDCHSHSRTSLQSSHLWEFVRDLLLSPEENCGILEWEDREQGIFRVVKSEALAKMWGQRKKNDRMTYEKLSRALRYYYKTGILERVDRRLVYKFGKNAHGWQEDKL
Summary of the method: as §1

ETV3 = molecular target: T7, ETV3 (Homo sapiens, UniProt P41162-2 1-143)
T7 sequence: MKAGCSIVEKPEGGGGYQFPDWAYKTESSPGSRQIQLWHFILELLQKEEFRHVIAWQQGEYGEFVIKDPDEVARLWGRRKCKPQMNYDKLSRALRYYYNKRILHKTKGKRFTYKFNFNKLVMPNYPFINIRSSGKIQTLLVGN
Summary of the method: as §1

ETV6 = ETV6 (Homo sapiens, UniProt P41212 1-452)
ETV6, sequence (P41212 whole entry): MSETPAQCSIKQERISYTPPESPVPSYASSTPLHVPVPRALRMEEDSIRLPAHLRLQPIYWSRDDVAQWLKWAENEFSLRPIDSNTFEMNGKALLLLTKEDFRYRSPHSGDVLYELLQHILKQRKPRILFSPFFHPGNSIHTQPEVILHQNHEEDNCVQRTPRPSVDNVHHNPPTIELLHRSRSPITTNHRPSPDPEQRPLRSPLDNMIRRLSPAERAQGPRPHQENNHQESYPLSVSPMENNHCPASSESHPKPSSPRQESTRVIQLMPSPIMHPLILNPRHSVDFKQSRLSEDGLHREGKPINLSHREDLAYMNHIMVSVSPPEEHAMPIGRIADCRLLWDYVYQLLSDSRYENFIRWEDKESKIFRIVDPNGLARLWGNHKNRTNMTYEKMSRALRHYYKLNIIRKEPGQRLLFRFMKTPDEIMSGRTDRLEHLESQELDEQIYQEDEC
Summary of the method: as §1

Sequence	binding signal (ERF)	binding signal (ETV3L)	binding signal (ETS2)	binding signal (SPDEF)	binding signal (ETV7)	binding signal (ELF5)	binding signal (ETV3)	binding signal (ETV6)
TCTATC	1.37 fold enrichment (6-mer frequency, TF over GST control)	1.27 fold enrichment (6-mer frequency, TF over GST control)	1.16 fold enrichment (6-mer frequency, TF over GST control)	1.27 fold enrichment (6-mer frequency, TF over GST control)	1.27 fold enrichment (6-mer frequency, TF over GST control)	1.24 fold enrichment (6-mer frequency, TF over GST control)	1.2 fold enrichment (6-mer frequency, TF over GST control)	1.32 fold enrichment (6-mer frequency, TF over GST control)
CCGTTC	1.61 fold enrichment (6-mer frequency, TF over GST control)	1.44 fold enrichment (6-mer frequency, TF over GST control)	1.36 fold enrichment (6-mer frequency, TF over GST control)	1.41 fold enrichment (6-mer frequency, TF over GST control)	1.32 fold enrichment (6-mer frequency, TF over GST control)	1.56 fold enrichment (6-mer frequency, TF over GST control)	1.38 fold enrichment (6-mer frequency, TF over GST control)	1.37 fold enrichment (6-mer frequency, TF over GST control)
AAAACG	1.24 fold enrichment (6-mer frequency, TF over GST control)	1.19 fold enrichment (6-mer frequency, TF over GST control)	1.21 fold enrichment (6-mer frequency, TF over GST control)	1.2 fold enrichment (6-mer frequency, TF over GST control)	1.14 fold enrichment (6-mer frequency, TF over GST control)	1.18 fold enrichment (6-mer frequency, TF over GST control)	1.15 fold enrichment (6-mer frequency, TF over GST control)	1.25 fold enrichment (6-mer frequency, TF over GST control)
CTTGGG	1.47 fold enrichment (6-mer frequency, TF over GST control)	1.26 fold enrichment (6-mer frequency, TF over GST control)	1.28 fold enrichment (6-mer frequency, TF over GST control)	1.21 fold enrichment (6-mer frequency, TF over GST control)	1.3 fold enrichment (6-mer frequency, TF over GST control)	1.19 fold enrichment (6-mer frequency, TF over GST control)	1.26 fold enrichment (6-mer frequency, TF over GST control)	1.23 fold enrichment (6-mer frequency, TF over GST control)
TTCCTG	1.87 fold enrichment (6-mer frequency, TF over GST control)	2.35 fold enrichment (6-mer frequency, TF over GST control)	2.4 fold enrichment (6-mer frequency, TF over GST control)	2.25 fold enrichment (6-mer frequency, TF over GST control)	2.03 fold enrichment (6-mer frequency, TF over GST control)	3.79 fold enrichment (6-mer frequency, TF over GST control)	2.66 fold enrichment (6-mer frequency, TF over GST control)	2.57 fold enrichment (6-mer frequency, TF over GST control)
TATTGG	1.2 fold enrichment (6-mer frequency, TF over GST control)	1.18 fold enrichment (6-mer frequency, TF over GST control)	1.23 fold enrichment (6-mer frequency, TF over GST control)	1.23 fold enrichment (6-mer frequency, TF over GST control)	1.19 fold enrichment (6-mer frequency, TF over GST control)	1.1 fold enrichment (6-mer frequency, TF over GST control)	1.17 fold enrichment (6-mer frequency, TF over GST control)	1.21 fold enrichment (6-mer frequency, TF over GST control)
ATTCGT	1.22 fold enrichment (6-mer frequency, TF over GST control)	1.16 fold enrichment (6-mer frequency, TF over GST control)	1.26 fold enrichment (6-mer frequency, TF over GST control)	1.18 fold enrichment (6-mer frequency, TF over GST control)	1.34 fold enrichment (6-mer frequency, TF over GST control)	1.11 fold enrichment (6-mer frequency, TF over GST control)	1.28 fold enrichment (6-mer frequency, TF over GST control)	1.11 fold enrichment (6-mer frequency, TF over GST control)
